Screening data as filed in PubChem BioAssay.
PLK1 PBD inh – PLK1 (human) polo-box domain binding inhibition; P53350; Plk1 PBD binding of FITC phosphopeptide, fluorescence polarization; Potency, µM, for the others: max response, negative = inhibition, usual class: inhibitors; 2.8% of 360,000 active; AID 720504; further: series mostly up to about 57 µM; on the % scale 0 is the no-effect control and ±100 the full control effect; nearly all actives have a fitted effect of over 65% in size
G9a block – inhibitors of human histone lysine methyltransferase G9a; 8.8% of 350,000 active; G9a H3K9 monomethylation, AlphaScreen, 2 h; Q96KQ7; AID 504332; Potency, µM (titrated, usually from 102 µM), for the others: at the top dose activity, negative = inhibition, most hits filed as inhibitors; further: on the % scale 0 is the no-effect control and ±100 the full control effect; nearly all actives have a fitted effect of over 75% in size
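Using a bead-based AlphaScreen, monomethylated H3K9 product from 2 h room-temperature reactions (G9a 20 nM, peptide 500 nM, SAM 20 uM) was detected with 0.5 ug/mL rabbit anti-H3K9me1 antibody.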
BAZ2B inh – inhibitors of human BAZ2B bromodomain; Q9UIF8; AlphaScreen BAZ2B-H3K14Ac peptide displacement; Potency, µM (doses to about 114 µM), for inactives: at the top dose activity change, negative = inhibition, actives largely listed as inhibitors; 4.4% of 360,000 active; AID 504333; further: on the % scale 0 is the no-effect control and ±100 the full control effect; nearly all actives have a fitted effect of over 60% in size
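Complex of BAZ2B and biotin-H3K14Ac (50 nM apiece) forms over 30 min at RT, then faces library compounds up to 110 uM for another 30 min; AlphaScreen beads added, 20 min dark incubation, luminescence read.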
JMJD2A Tudor – JMJD2A Tudor domain (human) inhibition; O75164; AlphaScreen JMJD2A-Tudor / H3K4me3 peptide binding; Potency, µM (top dose mostly 114 µM), for inactives: at the top dose activity change, negative = inhibition, actives largely listed as inhibitors; 4.4% of 390,000 active; AID 504339; further: on the % scale 0 is the no-effect control and ±100 the full control effect; nearly all actives have a fitted effect of over 50% in size
VDR inh – inhibitors of human vitamin D receptor | 0.93% of 400,000 active | Potency, µM, for the others: max response, negative = inhibition, hits mostly inhibitors | AID 504847 | P11473 | VDR-SRC2-3 peptide fluorescence polarization, 2 h; further: on the % scale 0 is the no-effect control and ±100 the full control effect
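Two reagent solutions held at 4 deg C in the dark were dispensed, compounds pinned at 23 nl, and the mixture incubated 2 h at room temperature. Read-out: fluorescence polarization of VDR–SRC2-3 peptide binding.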
HP1b chromo inh – blocks HP1-beta chromodomain binding to methylated histone tails | AID 540317 | 0.56% of 390,000 active | Potency, µM (top dose mostly 114 µM), inactives show top-dose activity change, negative = inhibition, most hits filed as inhibitors | P83916 | AlphaScreen HP1-beta / biotin-H3K9me3 peptide binding; further: nearly all actives have a fitted effect of over 70% in size
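HP1-beta protein (50 nM final) preincubated 30 min at room temperature with biotinylated H3(1-18)K9me3 peptide (50 nM) in PBS pH 7.4, 0.01% Tween-20, then compound added for 30 min. AlphaScreen streptavidin donor/nickel chelate acceptor beads (10 ug/mL final), 30 min dark, luminescence read.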
An asterisk follows results filed as active; u = inconclusive; x = not tested or not shown; [ ] = dose if it differs, or a comment. In the library only some 11% were active in any assay of this set; here they are far more common. The call rests on the fitted dose curve; in most records, active means well fitted curve in the direction sought with a large enough effect; inconclusive means small, poorly fitted or top-dose-only effect, or another doubt; inactive means no such curve, though single readings can be large; an effect the other way counts as inactive or inconclusive. Potency means the concentration at half of the fitted maximal effect.

SMILES | PLK1 PBD inh | G9a block | BAZ2B inh | JMJD2A Tudor | VDR inh | HP1b chromo inh
CCOC(=O)c1cccc(NC(=O)CSc2ncc3c(n2)-c2ccccc2N(C)S3(=O)=O)c1 | x | 1.5%[59 µM] | 0.2% | 3.9% | 6.8% | 27.9%
O=C(CSc1nnc2ccc(-c3cccnc3)nn12)Nc1ccc(F)cc1 | -0.5% | -7.2% | 12.3% | -4.1% | 8.8% | 32.7%
Cc1cccc(C)c1NC(=S)N(CCCN1CCOCC1)Cc1cccnc1 | -5.7% | 18.1%[59 µM] | -9.4% | -12.8% | 11.0% | 17.9%
O=C(CSc1ncnc2scc(-c3ccccc3)c12)N1CCN(c2ccccc2F)CC1 | -5.9% | 22.5%[59 µM] | 3.9% | -21.4% | -12.6% | 17.8%
CN(C(=O)CSc1nnc(-c2ccc(F)cc2)n1C)C1CCS(=O)(=O)C1 (stereo not drawn) | -3.5% | x | x | -8.4% | -2.5% | 23.2%
O=C1CC(c2ccc(Cl)cc2)n2nc(N3C(=O)c4ccccc4C3=O)nc2N1 (stereo not drawn) | -3.8% | -32.7%[59 µM] | 79.4µM* | u | 0.1% | 25.3%
COc1ccc(OC)c(CCNC(=O)C(C)n2nc(C)c3c(C)n(-c4ccccc4)nc3c2=O)c1 (stereo not drawn) | 26.7µM* | 49.0% | -25.8% | u | -26.0% | 8.5%
COc1cc(N/N=C/c2ccccc2O)ncn1 | -13.7% | 21.7% | 28.2µM* | 44.7µM* | -18.0% | 9.0%
CC(=O)N1CCc2cc(S(=O)(=O)NC(CC(C)C)C(=O)NCCc3ccccc3)ccc21 (stereo not drawn) | x | 5.7%[59 µM] | x | 3.0% | -20.2% | 9.1%
O=C(O)c1cccc(N2C(=O)CCC2=O)c1 | x | x | -31.8% | x | x | x
O=C(O)CSc1nnc(CSc2nc3ccccc3s2)n1-c1ccccc1 | 3.0% | 35.5µM* | -8.8% | 2.1% | 3.0% | 46.3%
COc1cccc(NC(=O)CN(C)S(=O)(=O)/C=C/c2ccccc2)c1 | -3.0% | 12.8%[12.7 µM] | -0.7% | -4.4% | -3.7% | 24.8%
CCOC(=O)c1ccc(NC(=O)C(CC)Sc2nnc3c4ccccc4n(C)c3n2)cc1 (stereo not drawn) | x | 12.8%[59 µM] | 15.0% | -13.1% | 0.2% | 78.3%
CCOc1cccc(=O)c2c(C)n(CC(=O)c3ccccc3)c(C)c12 | -9.9% | u | -27.7% | -27.1% | 0.4% | 79.4µM*
CCc1cc2c(N3CCCCC3)ncnc2s1 | -2.8% | 50.1µM* | -0.5% | -8.3% | 15.4% | 63.0%
CCCCCC(O)/C=C/C=C\CCCCCCCC(=O)O (stereo not drawn) | x | x | x | x | 1.7% | x
CCOc1ccc(C(=O)c2cn(CC(=O)Nc3ccc4c(c3)OCCO4)c3ccc(OC)cc3c2=O)cc1 | x | u | -13.3% | -25.5% | -29.6% | 17.6%
CC1(C)CC2(CC(C)(C(=O)CSc3nc4ccccc4s3)OC2=O)C(=O)O1 (stereo not drawn) | -22.9% | -7.9% | -8.5% | -15.8% | -17.3% | 22.4%
Cc1cc(N2CCN(C)CC2)ccc1NC(=O)c1ccc(-c2ccc(Cl)cc2)o1 | -20.6% | 31.6µM* | 35.5µM* | 39.8µM* | 6.2% | u
COc1ccc(NS(=O)(=O)c2cc(N)ccc2N2CCCC2)cc1 | -11.3% | x | x | 56.2µM* | -23.5% | u
Cc1ccc(Cl)cc1N(C(=O)c1csnn1)C(C(=O)NC1CCCC1)c1ccco1 (stereo not drawn) | -2.3% | 15.8% | 4.1% | 8.5% | 2.0% | -11.7%
CC(C)NC(=O)NC(=O)COc1ccc(Br)cc1Br | 6.1% | u | -4.3% | -4.1% | -3.7% | 40.9%
Cc1ccc(NC(=O)/C(=C\c2ccco2)NC(=O)c2ccco2)cc1 | -23.0% | 28.2µM* | -1.5% | u | u | 47.1%
CCOc1cc(N2CCOCC2)c(OCC)cc1NC(=O)c1c(-c2ccccc2)noc1C | -1.1% | -6.3%[2.33 µM] | 44.7µM* | u | 5.4% | -15.1%
COc1ccc(N=CC2=C(O)c3ccccc3C2=O)c(OC)c1 | -6.0% | u | u | -25.3% | 9.2% | -17.2%
SMILES | PLK1 PBD inh | G9a block | BAZ2B inh | JMJD2A Tudor | VDR inh | HP1b chromo inh
COc1ccccc1C1C(C(C)=O)=C(O)C(=O)N1CCc1ccccc1 (stereo not drawn) | -24.1% | 44.7µM* | -38.5% | -22.1%[57.1 µM] | 20.8% | 43.4%
Nc1nc(-c2ccccc2)cs1 | u | u | -2.6% | -26.2% | -9.3% | u
OC(CNCc1ccco1)Cn1c2ccccc2c2ccccc21 (stereo not drawn) | 0.4% | 50.1µM* | u | u | 1.9% | -9.3%
COC1(NS(=O)(=O)c2ccc(Br)cc2)C(C)=CC(=O)C=C1C | 6.7µM* | u | -7.5% | -2.1% | 8.9% | u
Cc1ccc(N(CC(=O)NC2CCCCC2)C(=O)CNC(=O)c2ccco2)cc1F | -3.7% | 19.0% | 3.6% | -7.4% | -1.5% | 14.8%
COc1ccc(N2C(=O)c3ccccc3NC(=O)C2C(=O)NCCc2ccccc2F)cc1 (stereo not drawn) | 0.8% | x | x | x | x | x
CC1=NN(C(C#N)c2ccc([N+](=O)[O-])cc2)C(C)(C)C1 (stereo not drawn) | 2.9% | u | -36.3% | 22.4µM* | 9.5% | -20.1%
OC1(c2cccs2)CN(c2ccc(Br)cc2)C2=[N+]1CCCS2 (stereo not drawn) | 1.0% | -36.2% | -14.4% | -19.5% | -4.5% | 37.2%
COC(=O)c1c[nH]c(=S)n1Cc1ccccc1 | -8.6% | x | x | 2.82µM* | -1.6% | 18.1%[57 µM]
Cc1ccc(-n2nc3c(N4CCCC(C(=O)NCc5ccc(Cl)cc5)C4)nnc(C)c3c2C)cc1 (stereo not drawn) | x | -33.3%[59 µM] | -14.5% | -14.8% | -7.1% | 14.7%
COc1cc(C(C2C(=O)CC(C)(C)CC2=O)C2C(=O)CC(C)(C)CC2=O)cc(OC)c1OC | u | 44.7µM* | 1.0% | -10.2% | u | 53.6%
COc1ccc(C(=O)N2CCN(Cc3cc(OC)ccc3OC)CC2)cc1 | 2.3% | 31.6µM* | u | 50.1µM* | -14.0% | u
COc1ccccc1-c1c(C)nn2c(N3CCN(c4ccccc4)CC3)cc(C)nc12 | x | -0.4%[59 µM] | 3.7% | -17.6% | -5.1% | 35.0%
Cc1ccc(-n2c(=O)c3c4c(sc3n3c(=S)[nH]nc23)CCC4)cc1 | -9.2% | 2.82µM* | -17.8% | 25.1µM* | 12.3% | 36.3%
Cc1cccnc1NC(=O)c1ccc([N+](=O)[O-])o1 | -3.3% | -1.0% | 0.3% | 2.1% | -0.1% | 29.3%
CC1CCCC(C)N1S(=O)(=O)c1ccc(NC(=O)CNCC2CCCO2)cc1 (stereo not drawn) | -1.1% | 8.91µM* | 56.2µM* | 17.8µM* | -13.9% | 5.9%
COc1cccc(/C=C/C(=O)N2CCN(S(=O)(=O)c3ccccc3)CC2)c1OC | 5.2% | 50.1µM* | u | -2.0% | -6.3% | 29.2%
COc1ccccc1NS(=O)(=O)c1cc(NC(=O)COc2ccccc2F)ccc1N1CCOCC1 | 23.8µM* | x | x | -19.4% | u | 17.8µM*
CC(C)c1ccc(-c2cc(C(=O)NN3CCN(C)CC3)c3ccccc3n2)cc1 | -26.0% | 50.1µM* | -35.2% | u | -16.7% | -3.7%
COc1cccc(CNC(=O)CSc2nc3ccccc3nc2Cc2ccc(C)cc2)c1OC | x | 5.0%[59 µM] | 0.6% | -4.5% | 15.1% | 24.0%[57 µM]
